Measurements published in the supplement of paper PMC9135407.
Values joined by “and” are separate entries in the source; they are usually repeats but may differ in a detail not shown here. Equal entries are not always repeated. Structures can show the parent of a compound that is named as a salt. The whole screen tested about 5,800 compounds, of which about 620 (11%) showed activity. Only a selection was taken, and actives are over-represented in it overall. Values without a mark were called inactive.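 How the source made its calls: active = score above a cut-off or among the top three wells of a plate; in these data no inactive exceeds 0.85.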

System: primary human hepatic stellate cells (donor 1)
Assay: scaled lipid accumulation score (0 = DMSO-like, 1 = nortriptyline-like); higher = stronger HSC inactivation (lipid re-accumulation), active = hit call of the paper
Conditions: 48 h
[1] = library stock concentration: 10 mM
[2] = library stock concentration: 1 mM
[3] = library stock concentration: 3.33 mM
[4] = library stock concentration: 80 uM
[5] = library stock concentration: 400 uM
[6] = library stock concentration: 2 mM

Structure (SMILES): Cc1ncc(CSSCc2cnc(C)c(O)c2CO)c(CO)c1O
- scaled lipid accumulation score [1]: ≤ 0

Structure (SMILES): O=C1c2c(O)cc(CO)cc2C(OC2OC(CO)C(O)C(O)C2O)c2cccc(OC3OC(CO)C(O)C(O)C3O)c21 (stereo unspecified) [CASANTHRANOL [cascaroside A shown]]
- scaled lipid accumulation score [1]: ≤ 0

Structure (SMILES): CCCCCCCCCCCSCC(=O)O [3-Thiatetradecanoic Acid]
- scaled lipid accumulation score [2]: 0.006

Structure (SMILES): Cn1cc(-c2[nH]c3cc(NC(=O)[C@H](N)C4CCCCC4)cc4c3c2C=NNC4=O)cn1
- scaled lipid accumulation score [3]: ≤ 0
- scaled lipid accumulation score [1]: 0.077

Structure (SMILES): CN1c2cc3c(cc2N=C(c2ccc(C(=O)O)cc2)c2ccccc21)C(C)(C)CCC3(C)C
- scaled lipid accumulation score [1]: 0.08

Structure (SMILES): CNCCCC12CCC(c3ccccc31)c1ccccc12 [Maprotiline HCl]
- scaled lipid accumulation score [3]: 0.678

Structure (SMILES): CNCCCC12CCC(c3ccccc31)c1ccccc12 [Maprotilline HCl]
- scaled lipid accumulation score [1]: 1.35 (active)

Structure (SMILES): CNCCC[C@]12CC[C@H](c3ccccc31)c1ccccc12 [Maprotiline HCl]
- scaled lipid accumulation score (library stock concentration: 7.2 mM): 1.22 (active)

Structure (SMILES): C=CCN1CCc2c(cc(O)c(O)c2Cl)C(c2ccccc2)C1 (stereo unspecified)
- scaled lipid accumulation score [1]: 0.02

Structure (SMILES): NCCNC(=O)c1ccc(Cl)cn1 [Lazabemide hydrochloride]
- scaled lipid accumulation score [1]: ≤ -0.001

Structure (SMILES): CCCCNC(=O)[C@@H]1Cc2ccccc2N1C(=O)[C@@H](N)CC [Butabindide oxalate]
- scaled lipid accumulation score [1]: 0.016

Structure (SMILES): CCCCCCCCCCCC=CC(C)(C)C=CCCCC(=O)O [7,7-Dimethyleicosadienoic acid]
- scaled lipid accumulation score [2]: ≤ -0.02

Structure (SMILES): CN1CCN(C2=Nc3cc(Cl)ccc3Nc3ccccc32)CC1
- scaled lipid accumulation score [1]: 0.854 (active)

Structure (SMILES): Clc1ccc2c(c1)N=C(N1CCNCC1)c1ccccc1N2 [N-Desmethylclozapine] [listing 1 of 2 here]
- scaled lipid accumulation score [1]: 0.941 (active)

Structure (SMILES): CN1CCN(C2=Nc3cc(F)ccc3Cc3ccccc32)CC1 [Fluperlapine]
- scaled lipid accumulation score [1]: 0.448

Structure (SMILES): CN1CCN(C2=Nc3cc(Cl)ccc3Nc3ccccc32)CC1 [Clozapine] [listing 1 of 4 here]
- scaled lipid accumulation score [1]: 0.977 (active)

Structure (SMILES): CN1CCN(C2=Nc3cc(Cl)ccc3Nc3ccccc32)CC1 [Clozapine] [listing 2 of 4 here]
- scaled lipid accumulation score: 1 (active)

Structure (SMILES): Clc1ccc2c(c1)N=C(N1CCNCC1)c1ccccc1N2 [N-Desmethylclozapine] [listing 2 of 2 here]
- scaled lipid accumulation score [1]: 0.668

Structure (SMILES): CC(NC(=O)C(O)c1cc(F)cc(F)c1)C(=O)NC1C(=O)N(C)c2ccccc2-c2ccccc21 (stereo unspecified)
- scaled lipid accumulation score [3]: 0.011
- scaled lipid accumulation score [1]: 0.133

Structure (SMILES): O=C(Nc1cccc2cccnc12)c1ccc(N2C(=O)C3C4C=CC(C4)C3C2=O)cc1 (stereo not drawn) [IWR-1-endo]
- scaled lipid accumulation score [3]: ≤ 0
- scaled lipid accumulation score [1]: ≤ -0.001

Structure (SMILES): CCCCC/C=C\C/C=C\C/C=C\C/C=C\CCCC(=O)OCc1ccsc1
- scaled lipid accumulation score [2]: ≤ 0

Structure (SMILES): C[C@]12CC[C@@H]3c4cc(O)c(O)cc4CC[C@H]3[C@@H]1CC[C@@H]2O [2-Hydroxyestradiol]
- scaled lipid accumulation score [2]: ≤ 0

Structure (SMILES): Nc1nccc(-c2ccc3noc(-c4ccc(Cl)cc4)c3c2)n1 [PIM 1 Inhibitor 2]
- scaled lipid accumulation score [1]: ≤ 0

Structure (SMILES): CCNc1nc2c(ncn2[C@H]2C[C@H](O)[C@@H](CO)O2)c(=O)[nH]1 [N2-Ethyl-2'-deoxyguanosine]
- scaled lipid accumulation score [1]: ≤ 0

Structure (SMILES): N.N.N.N.N.N.N.N.N.N.N.N.N.N.O.O.[Cl-].[Cl-].[Cl-].[Cl-].[Cl-].[Cl-].[Ru+4].[Ru+5].[Ru+5] [Ruthenium red]
- scaled lipid accumulation score [1]: ≤ 0

Structure (SMILES): CC(C)=CCC/C(C)=C/CC/C(C)=C/CC/C(C)=C/CC/C(C)=C/CC/C(C)=C/CC1=C(C)C(=O)c2ccccc2C1=O [Vitamin K2]
- scaled lipid accumulation score: 0.008

Structure (SMILES): CN1CCN(C2=Nc3cc(Cl)ccc3Nc3ccccc32)CC1 [Clozapine] [listing 3 of 4 here]
- scaled lipid accumulation score [3]: 0.105
- scaled lipid accumulation score (library stock concentration: 6.1 mM): 0.429 and 0.648
- scaled lipid accumulation score [1]: 0.755 and 0.578
- scaled lipid accumulation score (library stock concentration: 15.3 mM): 0.769

Structure (SMILES): Cc1cc2c(s1)Nc1ccccc1N=C2N1CCN(C)CC1 [Olanzapine]
- scaled lipid accumulation score [3]: 0.171
- scaled lipid accumulation score (library stock concentration: 6.4 mM): 0.341 and ≤ 0
- scaled lipid accumulation score [1]: 0.232

Structure (SMILES): Cc1cc2c(s1)Nc1ccccc1N=C2N1CCN(C)CC1
- scaled lipid accumulation score (library stock concentration: 9.9 mM): 0.228

Structure (SMILES): CN1CCN(C2=Nc3cc(Cl)ccc3Nc3ccccc32)CC1 [Clozapine] [listing 4 of 4 here]
- scaled lipid accumulation score [1]: 0.967 (active)

Structure (SMILES): O=C(O)CCC/C=C\C[C@@H]1[C@@H](CC[C@@H](O)CCc2cccc(C(F)(F)F)c2)[C@H](O)C[C@@H]1O
- scaled lipid accumulation score [2]: ≤ 0

Structure (SMILES): CCCCOc1cc(C(=O)NCCN(CC)CC)c2ccccc2n1 [Dibucaine HCl]
- scaled lipid accumulation score [3]: 0.253

Structure (SMILES): CCCCOc1cc(C(=O)NCCN(CC)CC)c2ccccc2n1.Cl [Dibucaine HCl]
- scaled lipid accumulation score [1]: 0.977 (active)

Structure (SMILES): CCCCOc1cc(C(=O)NCCN(CC)CC)c2ccccc2n1 [Dibucaine]
- scaled lipid accumulation score: 0.284

Structure (SMILES): CCN(CC)CCNC(=O)c1cc(S(C)(=O)=O)ccc1OC [Tiapride hydrochloride]
- scaled lipid accumulation score: 0.066
- scaled lipid accumulation score [1]: ≤ 0 and ≤ -0.027

Structure (SMILES): CCCCOc1cc(C(=O)NCCN(CC)CC)c2ccccc2n1 [Dibucaine hydrochloride]
- scaled lipid accumulation score (library stock concentration: 5.3 mM): 0.662
- scaled lipid accumulation score [1]: ≤ 0

Structure (SMILES): CS(=O)(=O)NC(=O)CCC/C=C\C[C@H]1C(=O)C[C@@H](O)[C@@H]1/C=C/[C@@H](O)COc1ccccc1 [Sulprostone]
- scaled lipid accumulation score [2]: ≤ 0

Structure (SMILES): O=C1NC(=O)C(c2cnc3ccccn23)=C1c1cn2c3c(cc(F)cc13)CN(C(=O)N1CCCCC1)CC2 [listing 1 of 2 here]
- scaled lipid accumulation score [4]: 0.956 (active)
- scaled lipid accumulation score [1]: 0.857 (active)

Structure (SMILES): O=C1NC(=O)C(c2cnc3ccccn23)=C1c1cn2c3c(cc(F)cc13)CN(C(=O)N1CCCCC1)CC2 [listing 2 of 2 here]
- scaled lipid accumulation score [5]: 0.836
- scaled lipid accumulation score [6]: 0.699

Structure (SMILES): CC(=O)N[C@H]1[C@H]([C@H](O)[C@H](O)CO)OC(C(=O)O)=C[C@@H]1NC(=N)N [Zanamivir]
- scaled lipid accumulation score [3]: ≤ 0
- scaled lipid accumulation score [1]: ≤ 0

Structure (SMILES): COc1ccc(C(=O)/C(Br)=C\C(=O)O)cc1 [Bromebric acid]
- scaled lipid accumulation score (library stock concentration: 7 mM): ≤ -0.006

Structure (SMILES): NC(N)=NC(=O)c1nc(Cl)c(N)nc1N
- scaled lipid accumulation score [1]: ≤ 0

Structure (SMILES): CN(C)c1nc(N)c(C(=O)NC(=N)N)nc1Cl [5-(N,N-Dimethyl)amiloride hydrochloride]
- scaled lipid accumulation score [1]: ≤ 0

Structure (SMILES): n(c1N)c(N(CC)C(C)C)c(nc1C(=O)\N=C(\N)/N)Cl [5-(N-Ethyl-N-isopropyl)amiloride]
- scaled lipid accumulation score [1]: 1.07 (active)

Structure (SMILES): c(c1N)(C(=O)\N=C(\N)/N)nc(c(N2CCCCCC2)n1)Cl [5-(N,N-hexamethylene)amiloride]
- scaled lipid accumulation score [1]: 1.13 (active)

Structure (SMILES): O=C(O)CCCC=CCC1C(=O)CC(O)C1C=CC(O)CCc1ccccc1 (stereo unspecified) [17-phenyl trinor Prostaglandin E2]
- scaled lipid accumulation score [2]: ≤ 0

Structure (SMILES): O=C(O)CCCC=CCC1C(=O)CC(O)C1C=CC(O)CCc1ccccc1 (stereo unspecified) [17-Phenyl-trinor-prostaglandin E2]
- scaled lipid accumulation score [2]: ≤ -0.021

Structure (SMILES): O=C(O)c1cc(N(Cc2ccccc2O)Cc2cc(O)ccc2O)ccc1O [Lavendustin A]
- scaled lipid accumulation score (library stock concentration: 13.1 mM): ≤ -0.007

Structure (SMILES): O=C(O)C(Cc1ccccc1[N+](=O)[O-])=NNc1nc(-c2ccc(Cl)c(Cl)c2)cs1
- scaled lipid accumulation score [3]: 0.038
- scaled lipid accumulation score [1]: ≤ 0

Structure (SMILES): Nc1ccc(S(=O)(=O)O)cc1.Nc1ccc(S(=O)(=O)O)cc1.[Zn] [Sulfanilate zinc]
- scaled lipid accumulation score (library stock concentration: 4.9 mM): ≤ 0

Structure (SMILES): O=C1NC(=O)/C(=C/c2ccc(-c3ccc(F)cc3O)o2)S1 [listing 1 of 2 here]
- scaled lipid accumulation score [1]: 1.66 (active)

Structure (SMILES): O=C1NC(=O)C(=Cc2ccc(-c3ccc(F)cc3)o2)S1 (stereo in doubt)
- scaled lipid accumulation score [3]: 0.028
- scaled lipid accumulation score [1]: ≤ 0

Structure (SMILES): O=C1NC(=O)/C(=C/c2ccc(-c3ccc(F)cc3O)o2)S1 [listing 2 of 2 here]
- scaled lipid accumulation score [5]: 0.064
- scaled lipid accumulation score [2]: 0.034
- scaled lipid accumulation score [6]: 0.304
- scaled lipid accumulation score [3]: 0.132
- scaled lipid accumulation score [1]: 0.526 and 0.759

Structure (SMILES): CCCCCCCCC=CCC=CCC=CCCCC(=O)O [5(Z),8(Z),11(Z)-Eicosatrienoic Acid]
- scaled lipid accumulation score [2]: 0.072

Structure (SMILES): OC[C@H]1NC[C@H](O)[C@@H](O)[C@@H]1O [1-Deoxynojirimycin hydrochloride]
- scaled lipid accumulation score [1]: ≤ -0.07

Structure (SMILES): CNC(=O)[C@H]1O[C@@H](n2cnc3c(NCc4cccc(I)c4)nc(Cl)nc32)[C@H](O)[C@@H]1O
- scaled lipid accumulation score [1]: 0.019

Structure (SMILES): CNC(=O)[C@H]1O[C@@H](n2cnc3c(NCc4cccc(I)c4)nc(Cl)nc32)[C@H](O)[C@@H]1O [Chloro-IB-MECA]
- scaled lipid accumulation score [1]: ≤ -0.07

Structure (SMILES): Cc1cc(CS(=O)(=O)c2ccccc2)cc(OCc2ccc(CN3CCC[C@@H]3CO)cc2)c1 [listing 1 of 2 here]
- scaled lipid accumulation score [1]: 1.03 (active)

Structure (SMILES): Cc1cc(CS(=O)(=O)c2ccccc2)cc(OCc2ccc(CN3CCC[C@@H]3CO)cc2)c1 [listing 2 of 2 here]
- scaled lipid accumulation score [3]: ≤ -0.009

Structure (SMILES): CCCCC[C@H](O)/C=C/[C@@H]1[C@@H](CCCCCCC(=O)O)[C@H](O)C[C@H]1O [Prostaglandin F1.beta.]
- scaled lipid accumulation score [2]: ≤ 0

Structure (SMILES): COc1ccc2c3n(c(=NC(=O)c4cccnc4)nc2c1OC)CCN3
- scaled lipid accumulation score [5]: ≤ -0.005
- scaled lipid accumulation score [6]: ≤ -0.005
- scaled lipid accumulation score [1]: ≤ -0.005

Structure (SMILES): CCCCC[C@H](O)/C=C/[C@H]1CC[C@@H](O)[C@@H]1C/C=C\CCCC(=O)O [11-deoxy Prostaglandin F2.beta.]
- scaled lipid accumulation score [2]: ≤ 0

Structure (SMILES): CCCCCCCCCCC1=C(C)C(=O)C(OC)=C(OC)C1=O [Decylubiquinone]
- scaled lipid accumulation score (library stock concentration: 15.5 mM): ≤ -0.021

Structure (SMILES): CCC1(C)OC(=O)N(C)C1=O (stereo unspecified)
- scaled lipid accumulation score [1]: ≤ 0

Structure (SMILES): CCN1CCN(Cc2ccc(Nc3ncc(F)c(-c4cc(F)c5nc(C)n(C(C)C)c5c4)n3)nc2)CC1 [Abemaciclib] [listing 1 of 2 here]
- scaled lipid accumulation score [6]: 0.882 (active)

Structure (SMILES): CCN1CCN(Cc2ccc(Nc3ncc(F)c(-c4cc(F)c5nc(C)n(C(C)C)c5c4)n3)nc2)CC1.CS(=O)(=O)O
- scaled lipid accumulation score [3]: 0.963 (active)
- scaled lipid accumulation score [1]: 0.943 (active)

Structure (SMILES): CCN1CCN(Cc2ccc(Nc3ncc(F)c(-c4cc(F)c5nc(C)n(C(C)C)c5c4)n3)nc2)CC1 [Abemaciclib] [listing 2 of 2 here]
- scaled lipid accumulation score [4]: 0.332
- scaled lipid accumulation score [5]: 0.55
- scaled lipid accumulation score [1]: 0.691
